# Assay results taken from PubChem BioAssay (Tox21).
# Results filed as inconclusive are left out. A number with no mark means an inactive call. Calls of active or inactive are those of the source. Calls follow the shape of the dose curve; as a rule, active = well fitted curve in the direction sought with a large enough effect in the repeat runs; inconclusive = weak or mixed curves; inactive = no such curve, though single readings can be large; an effect the other way counts as inactive or inconclusive.
# Test system: not listed separately
# Assay: qHTS assay to identify small molecule antagonists of the estrogen related receptor (ERR) signaling pathway from Tox21 library - cell viability counter screen (AID 1224834); also: nearly all actives have a fitted effect of over 30% in size
# Conditions: ERR reporter cells viability, CellTiter-Fluor, 17.5 h; series mostly up to 92.4 µM; viability change, negative = cytotoxic: at the top concentration
# Method in brief: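 CellTiter-Fluor fluorescence, read after 30 min at 37 C, measures viability of ERR cells. Cells plated at 2,000/well and incubated 6 h before pin-tool compound addition, then exposed 17.5 hours at 37 C.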
# % is scaled to controls: 0 for no effect and ±100 for the full control effect; potency is read from the fitted curve at half-maximal effect.
Structure (SMILES),"viability change, negative = cytotoxic",Potency
CC(C)CCOCCC(C)C,-0.155%,–
O=C1C=CC(=O)N1c1ccccc1,–,43.3 µM (active)
CCOC(OCC)C(=O)c1ccccc1,1.66%,–
Cc1cc(=O)[nH]c(=O)[nH]1,-1.37%,–
CCOC(=O)COc1ccc(C)cc1,3.86%,–
CCCC(=O)OCC(COC(=O)CCC)OC(=O)CCC,-1.15%,–
CC1CCCCC1,2.51%,–
O=C1OC(OC(=O)c2cccnc2Nc2cccc(C(F)(F)F)c2)c2ccccc21 (stereo not given),1.72% [at 42.5 µM],–
CCCCN(C)C,1.59%,–
CCCC(O)C(O)CO (stereo not given),1.07%,–
CCC(C)C(=O)OC (stereo not given),3.55%,–
CCCOc1sc(C(=O)N2CCC(c3cc(CN)ccc3F)CC2)c(C)c1Br,–,49.9 µM (active)
CC1CNCC(C)O1 (stereo not given),0.0225%,–
CCN(CC)c1cccc(C)c1,0.816%,–
C#CC(O)CCC (stereo not given),2.85%,–
C=C/C=C/C=C/CCCCC,-1.2% [at 19 µM],–
CCOCN(C(=O)CS(=O)(=O)O)c1c(C)cccc1CC,0.575%,–
CCCCOCC,0.493%,–

Structure (SMILES),"viability change, negative = cytotoxic",Potency
CCc1cccc(CC)c1NC(=O)C(=O)O,0.938%,–
CCCCOC(=O)C(C)CC (stereo not given),3.47%,–
Cc1cccc(Br)c1,0.25%,–
CC(=O)C=O,1.91%,–
CCCCCCCC(OC)OC,0.322% [at 42.5 µM],–
CCCCCCCCCCCCCc1ccccc1,5.8% [at 42.5 µM],–
CCC(C)c1ccccc1 (stereo not given),0.68%,–
C=CC(C)(CCC=C(C)C)OC(=O)/C=C/c1ccccc1 (stereo not given),2.43%,–
CCCCCCCOC(=O)c1ccccc1C(=O)OCCCCCCC,6.42%,–
O=C(O)Cc1ccc(OCCNC[C@H](O)c2ccccc2)cc1,-2.53% [at 42.5 µM],–
Cc1cccc(C)n1,-1.31%,–
COc1nccnc1CC(C)C,-0.606%,–
CC(C)(C)c1n[nH]c(=O)n(N)c1=O,-1.98%,–
CCCCCCCC/C=C/CCCOC(C)=O,-2.05%,–
O=C(O)c1cccc(Cl)n1,3.15%,–
C[C@]12CC[C@H]3C(=CCc4cc(O)ccc43)[C@@H]1CCC2=O,–,54.5 µM (active)
CC(=O)c1ccccc1N,3.02%,–

# Target: Luciferin 4-monooxygenase (Photinus pyralis) (UniProt P08659)
# Assay: qHTS assay to identify small molecule inhibitors of firefly luciferase (AID 1224835); also: nearly all actives have a fitted effect of over 25% in size
# Conditions: purified P. pyralis luciferase, luminescence inhibition; series mostly up to 115 µM; activity change, negative = inhibition: at the top concentration
# Method in brief: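 Quantitative HTS format; KM concentrations of both substrates. Purified P. pyralis FLuc activity quantified from luminescence images.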
# Sequence of Luciferin 4-monooxygenase (Photinus pyralis) (P08659 whole entry, looked up): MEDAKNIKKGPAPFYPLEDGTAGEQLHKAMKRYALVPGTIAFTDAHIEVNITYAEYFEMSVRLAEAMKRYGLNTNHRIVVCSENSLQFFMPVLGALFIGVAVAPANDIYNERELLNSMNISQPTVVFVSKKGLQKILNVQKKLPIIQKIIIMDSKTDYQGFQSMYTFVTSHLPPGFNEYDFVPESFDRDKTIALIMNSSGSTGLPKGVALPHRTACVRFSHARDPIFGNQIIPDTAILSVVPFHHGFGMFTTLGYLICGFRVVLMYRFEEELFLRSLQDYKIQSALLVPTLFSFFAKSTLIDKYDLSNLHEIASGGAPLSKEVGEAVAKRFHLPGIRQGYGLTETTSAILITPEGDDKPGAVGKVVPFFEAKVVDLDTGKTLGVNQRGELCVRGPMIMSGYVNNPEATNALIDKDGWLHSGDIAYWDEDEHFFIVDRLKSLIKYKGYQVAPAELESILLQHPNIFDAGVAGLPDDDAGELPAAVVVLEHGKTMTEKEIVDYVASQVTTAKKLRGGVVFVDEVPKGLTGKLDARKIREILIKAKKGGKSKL
Structure (SMILES),Potency,"activity change, negative = inhibition"
O=C1C=CC(=O)N1c1ccccc1,22.4 µM (active),–
Cc1cc(=O)[nH]c(=O)[nH]1,–,-7.27%
CCOC(=O)COc1ccc(C)cc1,63.3 µM (active),–
CCCC(=O)OCC(COC(=O)CCC)OC(=O)CCC,–,0.441%
CC1CCCCC1,–,2.51%
O=C1OC(OC(=O)c2cccnc2Nc2cccc(C(F)(F)F)c2)c2ccccc21 (stereo not given),–,-3.44% [at 52.9 µM]
CCCCN(C)C,–,2.53%
CCCC(O)C(O)CO (stereo not given),–,-0.625%
CCC(C)C(=O)OC (stereo not given),–,0.899%
CCCOc1sc(C(=O)N2CCC(c3cc(CN)ccc3F)CC2)c(C)c1Br,–,1.46%
CC1CNCC(C)O1 (stereo not given),–,-0.247%
CCN(CC)c1cccc(C)c1,–,-0.699%
C#CC(O)CCC (stereo not given),–,0.935%
C=C/C=C/C=C/CCCCC,–,0.374% [at 23.6 µM]
CCOCN(C(=O)CS(=O)(=O)O)c1c(C)cccc1CC,–,0.553%
CCCCOCC,–,0.3%
CCc1cccc(CC)c1NC(=O)C(=O)O,–,2.25%
Cc1cccc(Br)c1,–,0.726%
CC(=O)C=O,–,1.67%
CCCCCCCC(OC)OC,–,3.47% [at 52.9 µM]
CCCCCCCCCCCCCc1ccccc1,–,3.04% [at 52.9 µM]
CCC(C)c1ccccc1 (stereo not given),–,-1.07%
CCCCCCCOC(=O)c1ccccc1C(=O)OCCCCCCC,–,0.115%
O=C(O)Cc1ccc(OCCNC[C@H](O)c2ccccc2)cc1,–,-2.74% [at 52.9 µM]
COc1nccnc1CC(C)C,–,0.892%
CC(C)(C)c1n[nH]c(=O)n(N)c1=O,–,3.06%
CCCCCCCC/C=C/CCCOC(C)=O,–,0.276%
O=C(O)c1cccc(Cl)n1,–,1.17%
C[C@]12CC[C@H]3C(=CCc4cc(O)ccc43)[C@@H]1CCC2=O,35.6 µM (active),–
CC(=O)c1ccccc1N,–,-7.16%
